Results taken from PubChem BioAssay (EPA / NIEHS).
Results filed as inconclusive are left out. The source made the active and inactive calls. The calls were made as follows, unless noted: active = hit-call score of the fitted dose curve at least 0.9, where 1 is the maximum; inconclusive = response in the unintended direction; inactive = score below 0.9.

Experiments:
[1] = ATG_Oct_MLP_CIS: Attagene CIS-FACTORIAL HepG2 Assay for human Octamer-Binding Transcription Factor (Oct) (AID 2282993; active = hit-call score of the fitted dose curve at least 0.9, where 1 is the maximum; inactive = score below 0.9); settings: HepG2 Attagene cis-factorial Oct reporter, mRNA; actives raise or lower the signal
Outline: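 Multiplexed cis-reporter assay in human liver HepG2 cells, 24 h incubation. Reporter RNA amplified and labelled, then resolved by capillary electrophoresis; DMSO serves as negative control and baseline.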

[2] = target: Cellular tumor antigen p53 (Homo sapiens) (UniProt P04637); experiment: ATG_p53_CIS: Attagene CIS-FACTORIAL HepG2 Assay for human p53 Transcription Factor (AID 2282994; active = hit-call score of the fitted dose curve at least 0.9, where 1 is the maximum; inactive = score below 0.9); settings: HepG2 p53 cis-element reporter, Attagene mRNA; actives raise or lower the signal
Outline: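 Using HepG2 hepatoma cells carrying cis-acting multiplexed reporters, mRNA induction is detected after a 24 h exposure. Gain- and loss-of-signal responses are fitted relative to DMSO-treated cells.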

[3] = target: Peroxisome proliferator-activated receptor gamma (Homo sapiens) (UniProt P37231); experiment: ATG_PPARg_TRANS: Attagene TRANS-FACTORIAL HepG2 Assay for human Peroxisome Proliferator-activated Receptor-gamma (PPARg) (AID 2283007)
Outline: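 Read-out: reporter mRNA induction, detected by fluorescence after RT-PCR and capillary electrophoresis. Transiently transfected human HepG2 liver cells carrying a chimeric NR-Gal4 construct were dosed for 24 h; activity was fitted upward relative to DMSO.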

[4] = target: Nuclear receptor subfamily 1 group I member 2 (Homo sapiens) (UniProt O75469); experiment: ATG_PXR_TRANS: Attagene TRANS-FACTORIAL HepG2 Assay for human Pregnane X Receptor (PXR) (AID 2283008)
Outline: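 Fluorescence intensity of FAM-labelled, HpaI-digested reporter amplicons, separated by capillary electrophoresis, quantifies induction. HepG2 cells with PXR-Gal4 trans-reporter system were exposed 24 h; DMSO defines baseline.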

[5] = target: Retinoic acid receptor RXR-alpha (Homo sapiens) (UniProt P19793); experiment: ATG_RXRa_TRANS: Attagene TRANS-FACTORIAL HepG2 Assay for human Retinoid X Receptor alpha (RXRa) (AID 2283012)
Outline: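 HepG2 cells transiently transfected with multiplexed GAL4-UAS reporter units and chimeric NR-GAL4 fusions, dosed 24 h. Reporter mRNA measured by RT-PCR, FAM labelling, HpaI digestion and capillary electrophoresis; gain-of-signal fitted relative to DMSO baseline.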

[6] = BSK_3C_TissueFactor: BioMAP Diversity Plus: 3C Assay for Tissue Factor Biomarker Activity (AID 2282997; active = hit-call score of the fitted dose curve at least 0.9, where 1 is the maximum; inactive = score below 0.9); settings: BioMAP 3C HUVEC, tissue factor biomarker readout; actives raise or lower the signal
Outline: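 HUVEC were treated 24 h, then surface tissue factor measured by ELISA and fitted bidirectionally against DMSO. Parallel SRB total-protein staining assessed overt cytotoxicity at the same time point.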

[7] = BSK_3C_uPAR: BioMAP Diversity Plus: 3C Assay for Urokinase-type plasminogen activator receptor (uPAR) Biomarker Activity (AID 2282998; active = hit-call score of the fitted dose curve at least 0.9, where 1 is the maximum; inactive = score below 0.9); settings: BioMAP 3C HUVEC, uPAR biomarker ELISA; actives raise or lower the signal
Outline: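 Dose primary human umbilical vein endothelial cells, incubate 24 h, measure cell-surface uPAR by ELISA, then fit the signal in both directions against the DMSO negative control.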

[8] = BSK_3C_VCAM1: BioMAP Diversity Plus: 3C Assay for Vascular cell adhesion molecule 1 (VCAM1) Biomarker Activity (AID 2282999; active = hit-call score of the fitted dose curve at least 0.9, where 1 is the maximum; inactive = score below 0.9); settings: BioMAP 3C HUVEC, VCAM1 ELISA, cytokine-stimulated; actives raise or lower the signal
Outline: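 Endothelial cells from human umbilical vein are treated with test chemical. At 24 h, VCAM-1 is measured by ELISA, and responses in either direction are fitted relative to DMSO.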

[9] = BSK_4H_Eotaxin3: BioMAP Diversity Plus: 4H Assay for Eotaxin 3 Biomarker Activity (AID 2283000; active = hit-call score of the fitted dose curve at least 0.9, where 1 is the maximum; inactive = score below 0.9;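 also: CCL26 protein level quantified by ELISA in parallel with SRB cytotoxicity check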); settings: primary human endothelial cells (HUVEC); actives raise or lower the signal
Outline: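 Eotaxin-3 (CCL26) levels were measured by ELISA in HUVEC primary cultures 24 h post-dosing. Gain or loss of signal was fitted in both directions, with DMSO serving as baseline and negative control.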

[10] = target: human Peroxisome Proliferator-activated Receptor alpha (PPARa), PPARA (gene 5465) (UniProt Q07869); experiment: ATG_PPARa_TRANS: Attagene TRANS-FACTORIAL HepG2 Assay for human Peroxisome Proliferator-activated Receptor alpha (PPARa) (AID 2283001)
Outline: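 Reporter transcripts from GAL4-UAS units in transfected HepG2 were quantified 24 h after dosing. Detection used reverse transcription, PCR, fluorescent primer extension and capillary electrophoresis, with DMSO as baseline.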

[11] = read-out: Intercellular Adhesion Molecule 1 (ICAM1), ICAM1 (gene 3383); experiment: BSK_3C_ICAM1: BioMAP Diversity Plus: 3C Assay for Intercellular Adhesion Molecule 1 (ICAM1) Biomarker Activity (AID 2283003; active = hit-call score of the fitted dose curve at least 0.9, where 1 is the maximum; inactive = score below 0.9); settings: primary human endothelial cells (HUVEC); actives raise or lower the signal
Outline: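 Primary human umbilical vein endothelial cells in the BioMAP 3C system were exposed to chemicals for 24 h, then ICAM-1 was quantified by ELISA. Activity was fitted bidirectionally against the DMSO negative control baseline.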

[12] = target: human Retinoic Acid Receptor beta (RARb), RARB (gene 5915) (UniProt P10826); experiment: ATG_RARb_TRANS: Attagene TRANS-FACTORIAL HepG2 Assay for human Retinoic Acid Receptor beta (AID 2283004)
Outline: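 HepG2 cells were transiently transfected with GAL4-UAS reporter units that report activity of exogenous chimeric NR-Gal4 proteins, then exposed to compound for 24 h. Reporter mRNA was quantified by RT-PCR with capillary electrophoresis fluorescence, as gain of signal over DMSO.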

[13] = target: Retinoic acid receptor alpha (Homo sapiens) (UniProt P10276); experiment: ATG_RARa_TRANS: Attagene TRANS-FACTORIAL HepG2 Assay for human Retinoic Acid Receptor alpha (RARa) (AID 2283005)
Outline: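 Reporter transcripts, measured by RT-PCR with fluorescent labeling and capillary electrophoresis after 24 h dosing, reflect activity of an exogenous human RARa–GAL4 fusion in transiently transfected HepG2. Fitted for increase relative to DMSO.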

[14] = BSK_3C_Proliferation: Cell Proliferation Assessment in the BioMAP Diversity Plus: 3C Assay (AID 2283006; active = hit-call score of the fitted dose curve at least 0.9, where 1 is the maximum; inactive = score below 0.9); settings: primary human endothelial cells (HUVEC)
Outline: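 Human umbilical vein endothelial cells were grown sub-confluent and exposed to chemical for 48 h, then fixed with 10% TCA and stained with 0.1% sulforhodamine B; absorbance at 560 nm gave relative cell number, fitted bidirectionally against DMSO baseline.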

[15] = target: human Retinoic Acid Receptor gamma (RARg), RARG (gene 5916) (UniProt P13631); experiment: ATG_RARg_TRANS: Attagene TRANS-FACTORIAL HepG2 Assay for human Retinoic Acid Receptor gamma (RARg) (AID 2283009)
Outline: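 HepG2 cells transiently transfected with multiplexed reporter units expressing chimeric RARg-GAL4 and GAL4-UAS-driven reporters; 24 h compound exposure. Reporter mRNA quantified by RT-PCR with fluorescent labelling and capillary electrophoresis; gain-of-signal fitted relative to DMSO baseline.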

[16] = target: human RAR-related Orphan Receptor beta (RORb), RORB (gene 6096) (UniProt Q92753); experiment: ATG_RORb_TRANS: Attagene TRANS-FACTORIAL HepG2 Assay for human RAR-related Orphan Receptor beta (RORb) (AID 2283010)
Outline: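 HepG2 cells were transiently transfected with multiplexed GAL4-UAS reporter units expressing chimeric nuclear receptor–GAL4 proteins, then dosed for 24 h. Reporter mRNA was quantified by RT-PCR with fluorescent labelling and capillary electrophoresis; gain of signal was fitted relative to DMSO.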

[17] = target: human Retinoid X Receptor beta (RXRb), RXRB (gene 6257) (UniProt P28702); experiment: ATG_RXRb_TRANS: Attagene TRANS-FACTORIAL HepG2 Assay for human Retinoid X Receptor beta (RXRb) (AID 2283013)
Outline: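 HepG2 cells transiently transfected with multiplexed reporter units driven by GAL4-UAS and exogenous chimeric NR-Gal4 proteins; treated 24 h. Reporter mRNA measured by RT-PCR, 6-FAM labelling and capillary electrophoresis; gain-of-signal fitted versus DMSO baseline.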

[18] = target: human Thyroid Receptor alpha (THRa1), THRA (gene 7067) (UniProt P10827); experiment: ATG_THRa1_TRANS: Attagene TRANS-FACTORIAL HepG2 Assay for human Thyroid Receptor alpha (THRa1) (AID 2283014)
Outline: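 HepG2 cells transiently transfected with chimeric NR-Gal4 and GAL4-UAS reporter units, dosed 24 h. Reporter mRNA quantified by RT-PCR, fluorescent labeling, HpaI digestion and capillary electrophoresis; gain-of-signal fit versus DMSO.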

[19] = target: human RAR-related Orphan Receptor gamma (RORg), RORC (gene 6097) (UniProt P51449); experiment: ATG_RORg_TRANS: Attagene TRANS-FACTORIAL HepG2 Assay for human RAR-related Orphan Receptor gamma (RORg) (AID 2283011)
Outline: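 HepG2 cells transiently transfected with GAL4-UAS reporter units and chimeric RORg-Gal4 construct; after 24 h chemical exposure, reporter mRNA measured by RT-PCR with fluorescent capillary electrophoresis, gain of signal fitted against DMSO.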

[20] = target: human Peroxisome Proliferator-activated Receptor delta (PPARd), PPARD (gene 5467) (UniProt Q03181); experiment: ATG_PPARd_TRANS: Attagene TRANS-FACTORIAL HepG2 Assay for human Peroxisome Proliferator-activated Receptor delta (PPARd) (AID 2283002)
Outline: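 Cell-based TRANS reporter: HepG2, transient MRTU transfection, 24 h exposure. Readout = reporter mRNA (RT-PCR/CE, 6-FAM). Gain-of-signal fit vs DMSO control.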

Measured: AC50

Chain of human Thyroid Receptor alpha (THRa1), THRA (gene 7067) (P10827 whole entry, looked up, the tested form may be a part): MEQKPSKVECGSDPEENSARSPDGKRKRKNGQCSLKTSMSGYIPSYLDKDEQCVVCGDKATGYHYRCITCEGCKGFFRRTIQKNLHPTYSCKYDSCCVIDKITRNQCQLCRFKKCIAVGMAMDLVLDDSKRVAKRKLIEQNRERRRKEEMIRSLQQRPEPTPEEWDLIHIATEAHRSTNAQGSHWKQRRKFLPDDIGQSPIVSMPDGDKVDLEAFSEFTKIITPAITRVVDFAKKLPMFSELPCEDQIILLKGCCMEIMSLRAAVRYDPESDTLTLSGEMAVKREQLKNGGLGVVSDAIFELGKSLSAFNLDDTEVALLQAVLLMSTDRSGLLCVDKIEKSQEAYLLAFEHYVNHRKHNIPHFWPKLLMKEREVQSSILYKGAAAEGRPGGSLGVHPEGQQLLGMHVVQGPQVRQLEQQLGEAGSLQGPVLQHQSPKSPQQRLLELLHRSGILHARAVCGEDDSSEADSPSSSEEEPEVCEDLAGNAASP
Chain of human Peroxisome Proliferator-activated Receptor alpha (PPARa), PPARA (gene 5465) (Q07869 whole entry, looked up, the tested form may be a part): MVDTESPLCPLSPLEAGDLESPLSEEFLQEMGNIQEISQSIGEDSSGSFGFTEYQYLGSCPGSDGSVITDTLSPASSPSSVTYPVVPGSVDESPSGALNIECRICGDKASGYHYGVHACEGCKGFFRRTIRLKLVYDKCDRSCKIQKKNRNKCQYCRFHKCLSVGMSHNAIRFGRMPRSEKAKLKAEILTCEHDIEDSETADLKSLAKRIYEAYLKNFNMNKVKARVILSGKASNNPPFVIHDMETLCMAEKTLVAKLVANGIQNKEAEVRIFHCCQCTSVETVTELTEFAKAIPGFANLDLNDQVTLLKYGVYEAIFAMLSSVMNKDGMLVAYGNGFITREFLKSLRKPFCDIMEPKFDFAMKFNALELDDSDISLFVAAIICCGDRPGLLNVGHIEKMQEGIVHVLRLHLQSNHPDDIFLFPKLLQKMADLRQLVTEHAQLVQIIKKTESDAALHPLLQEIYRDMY
Chain of Cellular tumor antigen p53 (Homo sapiens) (P04637 whole entry, looked up): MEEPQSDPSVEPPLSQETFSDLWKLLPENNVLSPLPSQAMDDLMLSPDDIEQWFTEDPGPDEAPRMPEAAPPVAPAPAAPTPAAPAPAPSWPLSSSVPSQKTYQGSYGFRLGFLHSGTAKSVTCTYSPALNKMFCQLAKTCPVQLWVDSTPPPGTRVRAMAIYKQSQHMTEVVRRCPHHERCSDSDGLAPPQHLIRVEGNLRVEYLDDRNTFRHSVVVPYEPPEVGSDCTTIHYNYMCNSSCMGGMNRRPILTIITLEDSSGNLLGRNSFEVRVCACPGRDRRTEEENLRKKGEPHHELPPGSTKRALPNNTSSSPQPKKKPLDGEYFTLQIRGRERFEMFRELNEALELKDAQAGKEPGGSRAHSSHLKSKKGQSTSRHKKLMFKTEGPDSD
Chain of Peroxisome proliferator-activated receptor gamma (Homo sapiens) (P37231 whole entry, looked up, the tested form may be a part): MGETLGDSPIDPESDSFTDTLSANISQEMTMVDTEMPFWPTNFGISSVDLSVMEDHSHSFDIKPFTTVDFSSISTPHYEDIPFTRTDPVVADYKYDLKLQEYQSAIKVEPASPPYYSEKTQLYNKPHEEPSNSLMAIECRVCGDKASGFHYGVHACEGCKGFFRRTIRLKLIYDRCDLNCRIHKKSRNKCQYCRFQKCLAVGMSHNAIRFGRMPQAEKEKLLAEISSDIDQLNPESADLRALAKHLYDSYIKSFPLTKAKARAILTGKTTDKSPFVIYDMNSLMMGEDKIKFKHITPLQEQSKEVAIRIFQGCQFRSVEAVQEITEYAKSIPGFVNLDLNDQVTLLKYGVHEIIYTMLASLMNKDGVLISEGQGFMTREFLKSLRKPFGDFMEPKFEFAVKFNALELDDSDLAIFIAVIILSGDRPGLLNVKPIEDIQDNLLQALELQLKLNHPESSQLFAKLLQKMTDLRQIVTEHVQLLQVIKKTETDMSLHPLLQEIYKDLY
Chain of human Retinoid X Receptor beta (RXRb), RXRB (gene 6257) (P28702 whole entry, looked up, the tested form may be a part): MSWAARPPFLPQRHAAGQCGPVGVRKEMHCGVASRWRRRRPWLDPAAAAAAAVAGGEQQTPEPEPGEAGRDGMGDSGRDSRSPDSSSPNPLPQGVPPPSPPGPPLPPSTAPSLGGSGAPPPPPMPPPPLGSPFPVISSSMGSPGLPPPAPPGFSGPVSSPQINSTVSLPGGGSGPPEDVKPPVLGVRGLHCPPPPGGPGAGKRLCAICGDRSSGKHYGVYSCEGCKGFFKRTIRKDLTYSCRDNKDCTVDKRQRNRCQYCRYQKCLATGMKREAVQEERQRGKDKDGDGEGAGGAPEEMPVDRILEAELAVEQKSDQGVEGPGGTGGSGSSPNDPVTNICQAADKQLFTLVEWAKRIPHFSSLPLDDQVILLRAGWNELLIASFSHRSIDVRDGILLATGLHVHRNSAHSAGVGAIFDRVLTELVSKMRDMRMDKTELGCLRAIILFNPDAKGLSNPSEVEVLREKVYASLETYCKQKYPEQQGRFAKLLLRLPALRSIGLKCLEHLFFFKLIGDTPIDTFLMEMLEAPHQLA
Chain of human RAR-related Orphan Receptor beta (RORb), RORB (gene 6096) (Q92753 whole entry, looked up, the tested form may be a part): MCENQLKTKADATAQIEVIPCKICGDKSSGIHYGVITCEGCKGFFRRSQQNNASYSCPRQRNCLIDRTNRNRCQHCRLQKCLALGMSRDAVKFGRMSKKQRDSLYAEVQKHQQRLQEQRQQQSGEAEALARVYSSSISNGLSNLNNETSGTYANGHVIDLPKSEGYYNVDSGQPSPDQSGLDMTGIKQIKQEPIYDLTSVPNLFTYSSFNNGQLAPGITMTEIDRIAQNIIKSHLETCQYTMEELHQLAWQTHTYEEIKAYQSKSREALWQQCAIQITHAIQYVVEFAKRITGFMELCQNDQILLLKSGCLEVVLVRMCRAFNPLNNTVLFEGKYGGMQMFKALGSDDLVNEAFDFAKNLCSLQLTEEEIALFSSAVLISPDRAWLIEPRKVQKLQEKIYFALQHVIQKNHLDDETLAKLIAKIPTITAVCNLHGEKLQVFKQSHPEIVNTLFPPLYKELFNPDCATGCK
Chain of Retinoic acid receptor RXR-alpha (Homo sapiens) (P19793 whole entry, looked up, the tested form may be a part): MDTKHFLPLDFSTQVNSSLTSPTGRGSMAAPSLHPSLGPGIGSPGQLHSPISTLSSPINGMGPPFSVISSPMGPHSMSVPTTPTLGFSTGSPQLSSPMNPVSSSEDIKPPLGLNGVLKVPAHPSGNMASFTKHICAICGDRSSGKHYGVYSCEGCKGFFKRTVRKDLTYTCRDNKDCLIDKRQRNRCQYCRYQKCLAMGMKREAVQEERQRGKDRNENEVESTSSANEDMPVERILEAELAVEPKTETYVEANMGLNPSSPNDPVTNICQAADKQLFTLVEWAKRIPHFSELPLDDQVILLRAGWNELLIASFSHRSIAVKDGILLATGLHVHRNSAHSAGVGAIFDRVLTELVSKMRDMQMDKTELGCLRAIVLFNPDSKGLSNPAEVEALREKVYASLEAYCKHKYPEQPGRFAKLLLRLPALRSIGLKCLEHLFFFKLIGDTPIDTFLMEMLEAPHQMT
Chain of Nuclear receptor subfamily 1 group I member 2 (Homo sapiens) (O75469 whole entry, looked up, the tested form may be a part): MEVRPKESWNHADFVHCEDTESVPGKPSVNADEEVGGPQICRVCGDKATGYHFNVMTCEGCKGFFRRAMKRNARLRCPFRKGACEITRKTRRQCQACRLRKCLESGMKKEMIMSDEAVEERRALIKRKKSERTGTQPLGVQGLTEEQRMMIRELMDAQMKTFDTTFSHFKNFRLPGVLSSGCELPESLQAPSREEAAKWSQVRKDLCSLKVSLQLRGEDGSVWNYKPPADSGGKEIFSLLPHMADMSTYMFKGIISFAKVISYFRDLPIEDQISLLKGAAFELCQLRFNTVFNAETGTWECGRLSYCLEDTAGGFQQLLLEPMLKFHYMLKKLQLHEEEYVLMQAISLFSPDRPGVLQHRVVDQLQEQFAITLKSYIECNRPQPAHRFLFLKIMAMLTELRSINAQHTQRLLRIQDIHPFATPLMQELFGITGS
Chain of human Retinoic Acid Receptor gamma (RARg), RARG (gene 5916) (P13631 whole entry, looked up, the tested form may be a part): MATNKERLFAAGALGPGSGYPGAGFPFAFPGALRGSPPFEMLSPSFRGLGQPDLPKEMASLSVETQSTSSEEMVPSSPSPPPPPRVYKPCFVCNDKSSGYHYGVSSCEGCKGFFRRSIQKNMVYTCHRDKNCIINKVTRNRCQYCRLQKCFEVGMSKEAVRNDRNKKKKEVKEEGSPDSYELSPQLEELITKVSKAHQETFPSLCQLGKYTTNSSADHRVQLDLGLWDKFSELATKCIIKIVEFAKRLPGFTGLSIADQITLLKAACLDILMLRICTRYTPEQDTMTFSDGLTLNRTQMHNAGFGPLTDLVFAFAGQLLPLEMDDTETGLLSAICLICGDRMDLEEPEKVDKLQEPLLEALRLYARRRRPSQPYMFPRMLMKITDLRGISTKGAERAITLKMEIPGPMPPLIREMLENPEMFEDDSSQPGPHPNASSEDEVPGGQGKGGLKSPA
Chain of Retinoic acid receptor alpha (Homo sapiens) (P10276 whole entry, looked up, the tested form may be a part): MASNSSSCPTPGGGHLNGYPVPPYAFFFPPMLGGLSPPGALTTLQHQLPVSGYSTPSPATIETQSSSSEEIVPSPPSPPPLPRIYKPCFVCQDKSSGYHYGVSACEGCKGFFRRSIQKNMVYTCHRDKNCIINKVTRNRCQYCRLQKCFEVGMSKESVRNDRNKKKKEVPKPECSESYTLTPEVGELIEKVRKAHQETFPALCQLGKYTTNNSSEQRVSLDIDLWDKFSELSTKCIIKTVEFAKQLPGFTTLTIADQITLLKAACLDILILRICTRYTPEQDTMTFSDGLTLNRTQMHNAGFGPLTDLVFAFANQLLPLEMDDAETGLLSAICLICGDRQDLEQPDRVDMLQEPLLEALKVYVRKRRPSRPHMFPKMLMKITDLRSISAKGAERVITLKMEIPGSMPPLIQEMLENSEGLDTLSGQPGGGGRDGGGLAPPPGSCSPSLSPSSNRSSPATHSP

CC(C)[C@H](C(=O)OC(C#N)c1cccc(Oc2ccccc2)c1)c1ccc(OC(F)F)cc1 (stereo not given in full)
active: [4] 693 nM
inactive: [1] | [2] | [3] | [5]

COc1ccccc1N
inactive: [1] | [6] | [7] | [8] | [9] | [10] | [11] | [12] | [13] | [14] | [3] | [4] | [15] | [16] | [5] | [17] | [18]

C=CC(Cl)CCl (stereo not given)
active: [6] 17.4 nM | [4] 27200 nM
inactive: [1] | [7] | [8] | [9] | [10] | [11] | [13] | [14] | [3] | [15] | [16] | [5]

O=NN1CCCCCCC1
inactive: [1] | [2] | [3] | [4] | [5] | [17]

CC(C)(C1CCC(O)CC1)C1CCC(O)CC1 (stereo not given)
inactive: [1] | [2] | [12] | [4] | [5] | [17]

Nc1ccc(N)cc1
inactive: [1] | [6] | [7] | [8] | [9] | [10] | [11] | [13] | [14] | [3] | [15] | [16] | [19] | [5] | [18]

C#C[C@]1(O)CC[C@H]2[C@@H]3CCC4=CC(=O)CC[C@]4(C)[C@H]3CC[C@@]21C
inactive: [1] | [2] | [19] | [5] | [18]

N#Cc1cccnc1
inactive: [1] | [6] | [7] | [8] | [9] | [10] | [20] | [11] | [14] | [4] | [16] | [18]
